# Assay results published in PubChem BioAssay (NCATS).
# Several values for one entry are separate records, joined by “and”; a condition that tells them apart may be missing. Equal values may be shown once. Records with an inconclusive call do not appear. Some structures have more than one record in an assay (separate samples or runs), and their calls can disagree. Values without a mark were called inactive. Activity calls are given as the source filed them. Calls come from the whole dose curve; as a rule, active = well fitted inhibition curve with a large enough effect; inconclusive = small, poorly fitted or top-dose-only effect; inactive = flat fitted curve, though single readings scatter.
# Tested on: HaCat
# Test: Cytotoxic Profiling of Annotated Libraries Using Quantitative High-Throughput Screening (AID 1296008); note: nearly all actives have a fitted effect of over 60% in size
# Settings: Five cell lines viability, CellTiter-Glo ATP luminescence, 48-72 h; max response: hits give low values
# Outline: (§1)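 Compounds were pin-transferred onto cells and incubated 48 or 72 hr at 37 degree Celsius, 95% humidity. CellTiter-Glo was added, plates sat 10 min at room temperature, then ATP-coupled luminescence was imaged as the viability read-out.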
# % is set by controls: 0 for no effect and ±100 for the full control effect; potency is the fitted concentration of half-maximal effect.
SMILES,outcome,max response,Potency
CO[C@H]1C[C@@H]2CC[C@@H](C)[C@@](O)(O2)C(=O)C(=O)N2CCCC[C@@H]2C(=O)O[C@H]([C@@H](C)C[C@@H]2CC[C@H](O)[C@H](OC)C2)CC(=O)[C@H](C)C=C(C)[C@@H](O)[C@@H](OC)C(=O)[C@H](C)C[C@H](C)C=CC=CC=C1C,inactive,–,–
O=C(O)CCC1CCC(c2cc(F)ccc2F)(S(=O)(=O)c2ccc(Cl)cc2)CC1 (configuration not stated),inactive,–,–
CCOC(CN1C(=O)[C@](CC(=O)Nc2ccc(C)cc2)(NC(=O)Nc2ccc(C)cc2)c2ccccc21)OCC,–,-19.2%,–
COc1cc(N2CCC(N3CCN(C)CC3)CC2)ccc1Nc1ncc(Cl)c(Nc2ccccc2S(=O)(=O)C(C)C)n1,–,–,3.66 µM (active)
CC1CCC(C(=O)N(c2cc(C#CC(C)(C)C)sc2C(=O)O)C2CCC(O)CC2)CC1 (configuration not stated),inactive,–,–
CCOC1OC(=O)C[C@H]1NC(=O)[C@@H]1CCCN1C(=O)[C@@H](NC(=O)c1ccc(N)c(Cl)c1)C(C)(C)C (some centres not stated),inactive,–,–
c1cc(-c2sc(-c3ccncc3)c(-c3ccncc3)c2-c2ccncc2)ccn1,inactive,–,–
CCCCCCCCCCCC1=C(O)C(=O)C=C(O)C1=O,inactive,–,–
COc1cc2nc(-c3ccc(N4CCN(C)CC4)cc3)nc(NCCN3CCOCC3)c2cc1OC,–,–,0.935 µM (active)
COC1CCC(N(C(=O)C2CCC(C)CC2)c2cc(C3=CCCCC3)sc2C(=O)O)CC1 (configuration not stated),–,-16%,–
CN1CCN(CCOc2cc(OC3CCOCC3)c3c(Nc4c(Cl)ccc5c4OCO5)ncnc3c2)CC1,–,–,3.32 µM (active) and 366 nM (active)
COC(=O)C1=CO[C@@H](O)[C@@H]2C(CO)=CC[C@@H]12,–,3.95%,–
N#Cc1ccc(NC(=O)Nc2ccccc2Br)c2n[nH]nc12,inactive,–,–
COc1ccc(-c2cc(=O)c3c(O)cc(O)cc3o2)cc1O,–,3.57%,–
OC[C@@H](O)[C@H](O)[C@H](O)[C@@H](O)CO,inactive,–,–
CC1(C)Cc2c(sc(NC(=S)NC(=O)c3ccccc3)c2C(=O)O)CO1,inactive,–,–
CC(=O)O[C@]1(C(C)=O)CC[C@@H]2[C@@H]3C[C@H](C)C4=CC(=O)CC[C@]4(C)[C@H]3CC[C@@]21C,inactive,–,–
CC(C)(C)c1ccc(C(O)CCCN2CCC(C(O)(c3ccccc3)c3ccccc3)CC2)cc1 (configuration not stated),–,1.94%,–

SMILES,outcome,max response,Potency
O=C1c2ccccc2-[n+]2ccc3c([nH]c4ccccc43)c21,–,–,1.32 µM (active)
NC1=N[C@@]2(c3cc(NC(=O)c4ccc(F)cn4)ccc3F)COC[C@@H]2CS1,–,-6.87%,–
CC1(C)CCC[C@@]2(C)[C@@H]1CC[C@@]1(C)OC(=O)C[C@H]21,inactive,–,–
CC(C)(C)COc1ccc(-n2cc(C(=O)O)cn2)cc1C#N,inactive,–,–
C[C@]12CCC3c4ccc(O)cc4CCC3C1CCC2=O (some centres not stated),–,-11.3%,–
O=c1cc(-c2cccc3c2Sc2ccccc2S3)oc(N2CCOCC2)c1,–,-21.6%,–
CO[C@@H](C(=O)N1Cc2[nH]nc(NC(=O)c3ccc(N4CCN(C)CC4)cc3)c2C1)c1ccccc1,–,–,2.35 µM (active)
CC(C(=O)O)c1ccc(-c2ccccc2)c(F)c1 (configuration not stated),inactive,–,–
Clc1ccc(-c2nc3sccn3c2C=NOCc2ccc(Cl)c(Cl)c2)cc1,inactive,–,–
Cc1c[nH]c(C=C2C(=O)Nc3ccccc32)c1CCC(=O)O,inactive,–,–
Cn1c(N2CCCCS2(=O)=O)nc(C(=O)NCc2ccc(F)cc2)c(O)c1=O,inactive,–,–
Cc1nc(N)sc1-c1ccnc(Nc2ccc(N3CCOCC3)cc2)n1,–,–,18.7 µM (active) and 1.16 µM (active)
O=C(CCCCCCC(=O)Nc1ccccc1)NO,–,–,7.5 µM (active) and 9.2 µM (active)
OC[C@H]1O[C@@H](Oc2cc(O)cc(C=Cc3ccc(O)cc3)c2)[C@H](O)[C@@H](O)[C@H]1O,–,-6.02%,–
CC(C)C(C)C=CC(C)C1CCC2C3=CC=C4CC(O)CCC4(C)C3CCC21C (configuration not stated),–,-0.819%,–
CC=CC(=O)N(CC)c1ccccc1C,inactive,–,–
COc1cccc(-c2cc(=O)c3ccccc3o2)c1N,–,-7.74%,–
CC(C)NCC(O)COc1cccc2[nH]ccc12 (configuration not stated),–,-22.9% and 1.98%,–

# Tested on: KB-3-1
# Test: as above
# Settings: Five cell lines viability, CellTiter-Glo ATP luminescence, 48-72 h; max response: hits give low values
# Outline: as §1
SMILES,max response,outcome,Potency
CO[C@H]1C[C@@H]2CC[C@@H](C)[C@@](O)(O2)C(=O)C(=O)N2CCCC[C@@H]2C(=O)O[C@H]([C@@H](C)C[C@@H]2CC[C@H](O)[C@H](OC)C2)CC(=O)[C@H](C)C=C(C)[C@@H](O)[C@@H](OC)C(=O)[C@H](C)C[C@H](C)C=CC=CC=C1C,-8.34%,–,–
O=C(O)CCC1CCC(c2cc(F)ccc2F)(S(=O)(=O)c2ccc(Cl)cc2)CC1 (configuration not stated),–,inactive,–
CCOC(CN1C(=O)[C@](CC(=O)Nc2ccc(C)cc2)(NC(=O)Nc2ccc(C)cc2)c2ccccc21)OCC,-11%,–,–
COc1cc(N2CCC(N3CCN(C)CC3)CC2)ccc1Nc1ncc(Cl)c(Nc2ccccc2S(=O)(=O)C(C)C)n1,–,–,920 nM (active)
CC1CCC(C(=O)N(c2cc(C#CC(C)(C)C)sc2C(=O)O)C2CCC(O)CC2)CC1 (configuration not stated),-8.44% and -2.14%,–,–
CCOC1OC(=O)C[C@H]1NC(=O)[C@@H]1CCCN1C(=O)[C@@H](NC(=O)c1ccc(N)c(Cl)c1)C(C)(C)C (some centres not stated),–,inactive,–
c1cc(-c2sc(-c3ccncc3)c(-c3ccncc3)c2-c2ccncc2)ccn1,6.28%,–,–
CCCCCCCCCCCC1=C(O)C(=O)C=C(O)C1=O,–,inactive,–
COc1cc2nc(-c3ccc(N4CCN(C)CC4)cc3)nc(NCCN3CCOCC3)c2cc1OC,–,–,66.2 nM (active)
COC1CCC(N(C(=O)C2CCC(C)CC2)c2cc(C3=CCCCC3)sc2C(=O)O)CC1 (configuration not stated),-3.16%,–,–
CN1CCN(CCOc2cc(OC3CCOCC3)c3c(Nc4c(Cl)ccc5c4OCO5)ncnc3c2)CC1,2.81% and -8.03%,–,–
COC(=O)C1=CO[C@@H](O)[C@@H]2C(CO)=CC[C@@H]12,-1.15%,–,–
N#Cc1ccc(NC(=O)Nc2ccccc2Br)c2n[nH]nc12,1.71%,–,–
COc1ccc(-c2cc(=O)c3c(O)cc(O)cc3o2)cc1O,-19.6%,–,–
OC[C@@H](O)[C@H](O)[C@H](O)[C@@H](O)CO,-5.61% and 12.2%,–,–
CC1(C)Cc2c(sc(NC(=S)NC(=O)c3ccccc3)c2C(=O)O)CO1,–,inactive,–
CC(=O)O[C@]1(C(C)=O)CC[C@@H]2[C@@H]3C[C@H](C)C4=CC(=O)CC[C@]4(C)[C@H]3CC[C@@]21C,–,inactive,–
CC(C)(C)c1ccc(C(O)CCCN2CCC(C(O)(c3ccccc3)c3ccccc3)CC2)cc1 (configuration not stated),-14.6% and -4.64%,–,–

SMILES,max response,outcome,Potency
O=C1c2ccccc2-[n+]2ccc3c([nH]c4ccccc43)c21,–,–,2960 nM (active)
NC1=N[C@@]2(c3cc(NC(=O)c4ccc(F)cn4)ccc3F)COC[C@@H]2CS1,8.68%,–,–
CC1(C)CCC[C@@]2(C)[C@@H]1CC[C@@]1(C)OC(=O)C[C@H]21,5.91%,–,–
CC(C)(C)COc1ccc(-n2cc(C(=O)O)cn2)cc1C#N,7.58%,–,–
C[C@]12CCC3c4ccc(O)cc4CCC3C1CCC2=O (some centres not stated),7.4%,–,–
O=c1cc(-c2cccc3c2Sc2ccccc2S3)oc(N2CCOCC2)c1,–,inactive,–
CO[C@@H](C(=O)N1Cc2[nH]nc(NC(=O)c3ccc(N4CCN(C)CC4)cc3)c2C1)c1ccccc1,–,–,11800 nM (active)
CC(C(=O)O)c1ccc(-c2ccccc2)c(F)c1 (configuration not stated),-1.08% and -0.207%,–,–
Clc1ccc(-c2nc3sccn3c2C=NOCc2ccc(Cl)c(Cl)c2)cc1,-5.79%,–,–
Cc1c[nH]c(C=C2C(=O)Nc3ccccc32)c1CCC(=O)O,-13.5%,–,–
Cn1c(N2CCCCS2(=O)=O)nc(C(=O)NCc2ccc(F)cc2)c(O)c1=O,0.163% and -14.6%,–,–
Cc1nc(N)sc1-c1ccnc(Nc2ccc(N3CCOCC3)cc2)n1,–,–,1.66 µM (active) and 1.64 µM (active)
O=C(CCCCCCC(=O)Nc1ccccc1)NO,–,–,7.31 µM (active) and 5.8 µM (active) and 9.35 µM (active)
OC[C@H]1O[C@@H](Oc2cc(O)cc(C=Cc3ccc(O)cc3)c2)[C@H](O)[C@@H](O)[C@H]1O,–,inactive,–
CC(C)C(C)C=CC(C)C1CCC2C3=CC=C4CC(O)CCC4(C)C3CCC21C (configuration not stated),1.29%,–,–
CC=CC(=O)N(CC)c1ccccc1C,2.01%,–,–
COc1cccc(-c2cc(=O)c3ccccc3o2)c1N,-0.147%,–,–
CC(C)NCC(O)COc1cccc2[nH]ccc12 (configuration not stated),13.5% and 2.02%,–,–
